From PubChem BioAssay (NCI) come the findings set out here.

About 83,000 compounds went through this panel and 20% of them were active in at least one assay; those are over-represented in the sample as a whole.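 Growth was measured after 48 h exposure to one concentration of compound in 96-well plates. Values under 10 count as active.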 Unmarked numbers belong to inactive results. Active and inactive are the calls of the source.

What all share (test): NCI-60 one-dose screen, 48 h (100 = growth as untreated, 0 = no growth, -100 = all killed)
The subject of assay [1] is NCI-H23 lung. The note with it: 10 µM unless noted.
The subject of assay [2] is NCI-H226 lung. The note with it: 10 µM unless noted.
Assay [3] has as its system NCI-H322M lung. The note with it: 10 µM unless noted.
Assay [4] deals with HOP-62 NSCLC. The following applies: 10 µM unless noted.
Assay [5] relates to NCI-H460 lung. The following applies: 10 µM unless noted.
Assay [6] deals with HOP-92 NSCLC. The note with it: 10 µM.
The subject of assay [7] is NCI-H522 lung. The following applies: 10 µM unless noted.
Assay [8] has as its system 786-0 renal. The note with it: 10 µM unless noted.
Assay [9] deals with COLO 205 colon. The following applies: 10 µM unless noted.
Assay [10] has as its system DU-145 prostate. The following applies: 10 µM unless noted.
Assay [11] relates to K-562 leukemia. The following applies: 10 µM unless noted.
The subject of assay [12] is MALME-3M melanoma. The note with it: 10 µM unless noted.
Assay [13] concerns MDA-MB-231 breast. The following applies: 10 µM unless noted.
For assay [14], the system named is RXF 393 renal. The note with it: 10 µM unless noted.
Assay [15] concerns SF-268 CNS. The following applies: 10 µM unless noted.
The test system of assay [16] is SF-295 CNS. The following applies: 10 µM unless noted.
Assay [17] concerns SF-539 CNS. The note with it: 10 µM unless noted.
The subject of assay [18] is UACC-257 melanoma. The following applies: 10 µM unless noted.
In assay [19] the test system is A549/ATCC NSCLC. The following applies: 10 µM unless noted.

Regarding `CC1=NC2=NN3C(=NN2C(c2ccccc2)=C1)N=NC(c1ccc(Br)cc1)=C3c1ccc(Br)cc1`, the growth in assay [1] is 105%; in assay [2], 102%; in assay [3] it was 101%; in assay [4], 102%; in assay [5], 112%; in assay [6], 110%. Besides, the growth in assay [7] was 98.5%; in [8], 107%; in assay [9], 112%; in assay [10], 112%; in assay [11], 96.9%; in assay [12], 53.6%. Moreover, the growth in assay [13] is 95.7%; in assay [14], 138%; in assay [15], 102%; in assay [16], 106%; in assay [17], 97.2%; in assay [18], 109%.

As to `CCCCCc1ccc(S(=O)(=O)Nc2cccc(-c3csc(NCCN4CCN(C)CC4)n3)c2)cc1`, the growth in assay [1] was 84%; in [2] it was 96.7%; in [3], 82.9%; in [4], 89.4%; in [5], -9.25% (active); in assay [6] it was 71.2%. Moreover, the growth is 90.2% in [7]; 60.3% in [8]; 22.2% in assay [9]; 74.3% in assay [10]; 0.356% (active) in assay [11]; -36.7% (active) in [12]. In addition, the growth is 64.3% in assay [13]; 80.9% in assay [15]; 107% in [16]; 76.4% in [17]; 38.1% in [18].

On to `COc1cccc(/C=C(/C)c2ccc3cccc(OC)c3[o+]2)c1O`, for which the growth in [1] is 105%; in [2] it was 103%; in assay [3], 98.8%; in assay [4], 106%; in assay [5] it was 102%; in assay [6], 91%. The growth is 93.6% in assay [7]; 98.5% in assay [8]; 118% in assay [9]; 107% in assay [10]; 97.2% in assay [11]; 105% in [12]. The growth was 89.8% in assay [13]; 95.3% in assay [15]; 101% in assay [16]; 103% in assay [17]; 110% in [18].

For `N#Cc1cccc(CN2CCC3=C(C2)C(=O)N(Cc2ccc(Cl)cc2)C2=NCCCN23)c1`, the growth is 28.4% in [1]; 39.9% in assay [2]; 48.8% in [3]; 26% in assay [4]; 18.9% in [5]; 26.1% in assay [6]. The growth is 14.4% in [7]; 29% in [19]; 44.4% in [8]; -31% (active) in assay [9]; 31.2% in assay [10]; 22.5% in assay [11]. Moreover, the growth in assay [12] was 46.7%; in assay [13], 32.6%; in [15], 37.1%; in assay [16], 7.29% (active); in [17], 40.5%; in [18] it was 13.8%.

Consider `N=c1c2cc(-c3ccccc3)oc2ncn1/N=C/c1ccc(Cl)cc1`, for which the growth is 97.8% in assay [1]; 71% in assay [2]; 90.9% in [3]; 82.6% in assay [4]; 6.07% (active) in [5]; 105% in assay [6]. Also, the growth was 91.6% in [7]; 41.7% in [19]; 85.5% in assay [8]; 89.2% in assay [9]; 38.8% in assay [10]; 78.7% in [11]. For the same compound, the growth in assay [12] was 38.5%; in assay [13], 96.3%; in assay [15], 76.3%; in [16], 93.1%; in assay [17], 82.7%; in [18], 95.1%.

As for `NC(N)=Nc1ccc(Oc2cccc(NC(N)=Nc3ccc(Br)cc3)c2)cn1`, the growth in [1] was 61.1%; in assay [2], 81.3%; in assay [3], 65.1%; in assay [4], 65.6%; in [5], 46.7%; in [6] it was 29%. For the same compound, the growth in assay [7] was 46.9%; in assay [19], 53.5%; in [8], 68.7%; in assay [9], 16.5%; in [10], 80.4%; in assay [11], 52.4%. Besides, the growth is 69.8% in assay [12]; 76.8% in assay [13]; 28.2% in assay [15]; 44.4% in [16]; 48.7% in [17]; 77.9% in [18].

Regarding `COc1ccccc1N1CCN(C2=CC(=O)C(C)=C(C)C2=O)CC1`, the growth in assay [1] was 99.5%; in assay [2] it was 96.9%; in assay [3], 112%; in assay [4] it was 103%; in [5], 102%; in assay [6], 117%. Also, the growth in [19] was 102%; in assay [8] it was 108%; in assay [9], 112%; in [10] it was 105%; in [11] it was 96.9%; in [12] it was 104%. In addition, the growth in assay [13] is 102%; in assay [14], 97.7%; in assay [15], 101%; in assay [16], 103%; in assay [17], 100%; in assay [18], 96.4%.

As for `COc1cc(Cn2cc3c(c2)-c2onc(CN4CCOCC4)c2CC3)cc(OC)c1OC`, the growth in [1] was 94.6%; in assay [2], 87.1%; in [3], 100%; in [4] it was 95.6%; in [5] it was 111%; in [6], 89.7%. The growth is 86% in [7]; 101% in assay [19]; 100% in assay [8]; 114% in [9]; 113% in assay [10]; 72.5% in assay [11]. For the same compound, the growth in [12] is 91.8%; in assay [13], 82.6%; in [15], 99.7%; in assay [16] it was 93%; in assay [17] it was 99.2%; in assay [18], 101%.
